MCF10A rereplic = inducers of DNA re-replication in MCF 10A breast cells; hit rate 2.9% among 350,000; Potency, µM (highest dose often 46.1 µM), for the others: at the highest dose activity, positive = re-replication, most hits filed as activators; MCF 10A DNA re-replication, Hoechst nuclear intensity, 48 h; also: potency is read from the fitted curve at half-maximal effect; % of control where 0% means no effect; nearly all actives have a fitted effect of over 50% in size
RORgamma inh = inhibitors of mouse ROR gamma transcriptional activity; Drosophila S2 Gal4-RORgamma UAS-luciferase reporter, 20 h; AID 2551; hit rate 5.4% among 310,000; Potency, µM (series often up to 53.6 µM), for inactives: at the top dose activity change, negative = inhibition, usual class: inhibitors; also: potency is read from the fitted curve at half-maximal effect; % is scaled to controls: 0 for no effect and ±100 for the full control effect; nearly all actives have a fitted effect of over 60% in size
Target sequence (P51450 whole entry, looked up, the tested form may be a part): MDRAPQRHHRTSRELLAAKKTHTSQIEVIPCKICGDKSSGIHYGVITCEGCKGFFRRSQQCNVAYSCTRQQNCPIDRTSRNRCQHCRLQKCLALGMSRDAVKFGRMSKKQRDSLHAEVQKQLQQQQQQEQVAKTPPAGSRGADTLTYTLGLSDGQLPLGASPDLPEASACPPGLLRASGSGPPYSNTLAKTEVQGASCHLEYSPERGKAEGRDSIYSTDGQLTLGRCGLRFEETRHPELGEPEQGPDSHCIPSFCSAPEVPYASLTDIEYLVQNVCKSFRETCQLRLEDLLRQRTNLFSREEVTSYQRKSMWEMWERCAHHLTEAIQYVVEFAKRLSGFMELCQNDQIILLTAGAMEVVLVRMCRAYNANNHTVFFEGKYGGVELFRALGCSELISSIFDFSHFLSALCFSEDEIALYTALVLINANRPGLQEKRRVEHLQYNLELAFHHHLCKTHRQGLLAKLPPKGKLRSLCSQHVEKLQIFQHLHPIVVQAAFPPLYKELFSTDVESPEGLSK
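Luminescence from a UAS-regulated Photinus luciferase reporter in stably transfected Drosophila Schneider cells is measured; decreased signal marks ROR gamma inhibition. Fusion expression is induced by 700 uM copper sulfate for 20 hr.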
SW480 rereplic = induces DNA re-replication in SW480 colon adenocarcinoma cells | SW480 DNA re-replication, Hoechst DNA content imaging, 48 h | Potency, µM (doses to about 46.1 µM), without a hit: top-dose re-replication activation, most hits filed as activators | hit rate 1.8% among 340,000 | AID 624297; also: potency is read from the fitted curve at half-maximal effect; % of control where 0% means no effect; nearly all actives have a fitted effect of over 55% in size
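250 cells/well; 23 nL cpd via pin tool; 48 hr, 37 C, 5% CO2; Hoechst 40 min; imager read of total nuclear intensity, ex 405/em 500-530 nm.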
Gal4-VP16 FLuc = counter-screen for ROR gamma inhibitors: Gal4-VP16 reporter; Potency, µM (titrated, usually from 53.6 µM), without a hit: at the top dose activity, negative = inhibition, most hits filed as inhibitors; AID 2546; Drosophila S2 Gal4-VP16 UAS-luciferase, luminescence, 20 h; hit rate 3.5% among 310,000;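 also: Gal4-VP16 expression switched on by copper sulfate through the metallothionein promoter; potency is read from the fitted curve at half-maximal effect; % is scaled to controls: 0 for no effect and ±100 for the full control effect; nearly all actives have a fitted effect of over 50% in size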
IL1B secr inh = inflammasome signaling inhibition, IL-1 beta readout; hit rate 4.7% among 360,000; THP-1 LPS/ATP IL-1B secretion, AlphaLISA, 16 h; stronger effect = lower value; activity change, % at 57.5 µM; in the data active = activity change below about -50%; inconclusive = mostly about -30% to -49%; also: % is scaled to controls: 0 for no effect and ±100 for the full control effect
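Secreted IL-1B measured by AlphaLISA bead assay after 16 h compound exposure of THP-1 cells; compounds (final up to 57.5 uM) added 1 h before LPS (250 ng/mL) and ATP (1.25 mM) stimulation; lower signal means less secretion.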
An asterisk follows results filed as active; u = inconclusive; x = no result given; ! = not active in a repeat; [ ] = another dose, or the depositor's remark. Compounds with a hit are over-represented: about 11% of the library has one in this group of screens. Unless noted, calls follow the shape of the dose curve; as a rule, active = well fitted curve in the direction sought with a large enough effect; inconclusive = small, poorly fitted or top-dose-only effect, or another doubt; inactive = no such curve, though single readings can be large; an effect the other way counts as inactive or inconclusive.

SMILES	MCF10A rereplic	RORgamma inh	SW480 rereplic	Gal4-VP16 FLuc	IL1B secr inh
CCOC(=O)c1c(NC(=O)CSc2nnnn2-c2ccc3c(c2)OCCO3)sc(C)c1C	18µM*	17%	30%	1%	-24
COCCCNC(=O)CCN1N=C(c2ccccc2)CCC1=O	-11%	-10%	-11%	6%	0
Cc1ccc(-c2cc(N)nc(-c3ccccc3)c2)cc1	u	-30%	u	-10%	u
COc1ccc2c(c1OC)C(=O)OC2Nc1nc(-c2cc3cc(Br)ccc3oc2=O)cs1 (stereo unspecified)	u	22%	u	3%	-56*
Cc1ccc(S(=O)(=O)N2[C@@H](CO)CO[C@H]2CC(=O)OCc2ccccc2)cc1	x	x	x	x	-1
CCCCCCCn1c(=N)n(CC(=O)c2ccco2)c2ccccc21	1%	-42%	u	-14%	-80*
Oc1ccc(/C=N/Nc2nc(N3CCCCCC3)nc(N3CCCCCC3)n2)c(O)c1	u	16µM*	u	u	-99*
O=C(CN(c1cccc(C(F)(F)F)c1)S(=O)(=O)c1ccc(Cl)c([N+](=O)[O-])c1)NCc1ccccc1	3.7µM*	-31%	13µM*	u	-11
S=c1[nH]nc(-c2ccccc2)n1/N=C/C=C/c1ccco1	-2%	2.8µM*	-9%	3.2µM*	10
O=C(Nc1ccc(N2CCOCC2)c(Cl)c1)c1ccc([N+](=O)[O-])o1	u	-91%	6%	u	-105*
COc1ccccc1CC(NC(C)=O)C(=O)NC1CCN(S(=O)(=O)c2ccccc2)CC1 (stereo unspecified)	-4%	-7%	-7%	-1%	-5
CCCCNc1ncnc2c1cnn2Cc1ccc(Cl)cc1	u	9%	u	11%	-1
CCOC(=O)C1CCCN(C(=O)c2ccc3c(=O)n(Cc4ccccc4OC)c(=S)[nH]c3c2)C1 (stereo unspecified)	u	u	-2%	u	24
COc1ccccc1CNc1nc(NCCNC(C)=O)c2sccc2n1	x	x	x	x	87
O=C(Nc1ccc(Cl)cn1)C1CCCN(c2ncnc3c2nc2n3CCCCC2)C1 (stereo unspecified)	2%	12%	26µM*	2%	-10
Clc1cccc(Cl)c1/C=C/c1ccn[nH]1	u	-44%	u	-7%	-2
Cc1cc(C)nc(-n2nc(C)c3c(=O)[nH]c(C(F)(F)F)nc32)n1	-1%	-4%	-1%[9.22 µM]	6%	-17
CCN(c1ccccc1)S(=O)(=O)c1ccc(Oc2ccccc2)c(N)c1	u	x	-4%	x	-25
CCCS(=O)(=O)NCc1cn2cccc(C)c2n1	2.6µM*	9%	10µM*	-15%	0
Cc1ccc(C(=O)CCS(=O)(=O)c2ccc(F)cc2)cc1	u	3.2µM*	u	3.5µM*	-28
COC(=O)Cn1c(=N)n(CCN2CCCCC2)c2ccccc21	2%	2%	-5%	-2%	-19
Cc1noc(/C=C/c2ccccn2)c1[N+](=O)[O-]	29%	x	4%	x	-51*
O=C([O-])[C@@H]1[O][Sb+]([O][Sb+]2[O][C@H]([C@H](O)CO)[C@H](O)[C@H](C(=O)[O-])[O]2)[O][C@H]([C@H](O)CO)[C@@H]1O	x	1%	x	-4%	x
CS(=O)(=O)c1ccc(C(=O)N2CCN(C(=O)c3ccco3)CC2)cc1	-1%	x	-3%	x	14
CCC(C)n1c(=N)c(C#N)cc2c(=O)n3ccccc3nc21 (stereo unspecified)	u	-25%	u	20%	-16
SMILES	MCF10A rereplic	RORgamma inh	SW480 rereplic	Gal4-VP16 FLuc	IL1B secr inh
CCS(=O)(=O)CCSc1nc2ccccc2o1	9%	-13%	0%	6%	4
CN1C(=O)/C(=C/c2ccc(OCc3ccccc3F)cc2)NC1=S	u	u	-7%	-1%	1
CCCNc1nc2c(c(=O)n(C)c(=O)n2C)n1Cc1ccc(F)cc1	8%	43%	-16%	u	13
OCCN1CCN(c2nc(-c3ccccc3)c3cc(Cl)ccc3n2)CC1	u	-4%	15µM*	-7%	-52*
Cc1ncc(CN2CCCC(C(=O)Nc3ccc(-c4cccc(F)c4)cc3)C2)s1 (stereo unspecified)	25%	22%	4%	-3%	u
CCOCCCn1c(=S)[nH]c2cc(C(=O)N3CCN(c4ccccc4)CC3)ccc2c1=O	3%	13µM*	-7%	u	29
Cc1ccc(Nc2nc(CSc3nnc(-c4ccncc4)n3C)cs2)cc1	2%	16µM*	11%	u	u
O=C1C2C3C=CC(C3)C2C(=O)N1c1ccc(N2CCN(c3ccccn3)CC2)c([N+](=O)[O-])c1 (stereo unspecified)	u	u	u	4µM*	0
CC(C)(C)c1ccc(C(=O)NC(=S)NNC(=O)c2cccs2)cc1	u	4µM*	69%	7.1µM*	0
CC(=O)N1C(=O)c2cccc3cccc(c23)C(=O)N1C(C)=O	10%	-31%	-2%	-8%	24
CCCCCCCCCCN1CCOCCOCCN(CCCCCCCCCC)CCOCCOCC1	x	25%	x	3%	x
COc1cc([N+](=O)[O-])cc(/C=N/N(CCC#N)C(C)=O)c1O	u	-26%	5.8µM*	1%	-4
CN(C(=O)c1cccc(NC(=O)Cc2ccc(NC(=O)C3CCN(C(=O)c4ccccc4)CC3)cc2)c1)C1CCCCC1	u	x	-1%[9.22 µM]	x	57
CCc1c(C)sc(NC(=O)c2ccoc2C)c1C(N)=O	-3%	11%	-1%	-22%	-56*
O=C(c1cc2ccccc2oc1=O)N(c1ccccc1)C1C=CS(=O)(=O)C1 (stereo unspecified)	5%	u	u	-1%	-54*
COc1ccc(-c2nc3cnc(OCc4ccccc4)nc3n(CCC#N)c2=O)cc1	x	10%	x	0%	x
O=C(Cc1ccccc1F)N1CCN(S(=O)(=O)c2ccc(Cl)cc2)CC1	16µM*	x	u	x	15
CCCCNC(=O)C1(C)CCN1C(=O)c1ccc2ccccc2n1 (stereo unspecified)	x	x	x	x	58
COc1ccc(C(=O)NN=C(Cc2ccccc2)Cc2ccccc2)cc1OC	u	11µM*	u	u	6
CCOc1ccccc1C(=O)NC(C(=O)OCn1nnc2ccccc2c1=O)C(C)C (stereo unspecified)	x	x	x	x	10
c1ccc2c(C3OCC4(CCCCC4)CO3)cccc2c1	x	x	x	x	55
Cc1ccc(/C=N/n2c(-c3ccc(Cl)cc3)n[nH]c2=S)s1	0%	1.4µM*	-2%	-30%	19
COc1ccccc1/C=C1\SC(=S)N(Nc2nc(C)cc(C)n2)C1=O	2%	11µM*	-2%	-15%	18
Nc1ccn([C@@H]2O[C@H](C(=O)N(CCC3=CCCCC3)CC3CC3)[C@@H](O)[C@H]2O)c(=O)n1	x	x	x	x	-11
Cn1nnnc1Sc1ncnc2scc(-c3ccccc3)c12	u	u	16µM*	3%	-104*
